PubChem BioAssay (EPA / NIEHS)
Calls of active or inactive are those of the source. How the source made its calls: active means hit-call score of the fitted dose curve at least 0.9, where 1 is the maximum; inactive means score below 0.9.

Read-out: 3-Hydroxy-3-Methylglutaryl-CoA Synthase 2 (HMGCS2), HMGCS2 (gene 3158)
Experiment: LTEA_HepaRG_HMGCS2: Life Technologies and Expression Analysis (LTEA) Assay for 3-Hydroxy-3-Methylglutaryl-CoA Synthase 2 (HMGCS2) using HepaRG (AID 2283504)
Conditions: mRNA level, 48 h; actives raise or lower the signal
Summary of the method: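 Human HepaRG cells in serum-free induction medium were exposed in duplicate for 48 h to 8-point half-log series from 100 uM top in 0.5% DMSO. HMGCS2 mRNA measured by TaqMan qRT-PCR, normalised to ACTB, GAPDH, POLR2A; bidirectional fit versus DMSO.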

SMILES	outcome	AC50
COc1c(Cl)ccc(Cl)c1C(=O)O	inactive	–
CCCCCOC(=O)COc1cc(N2C(=O)C3=C(CCCC3)C2=O)c(F)cc1Cl	inactive	–
CCC(C)OC(=O)N1CCCCC1CCO (stereo not given)	inactive	–
CCCCOCCOCCOCc1cc2c(cc1CCC)OCO2	inactive	–
CCOC(=O)COc1cc(-n2ncc(C(F)(F)F)c(C)c2=O)c(F)cc1Cl	inactive	–
CCCN(CCC)c1c([N+](=O)[O-])cc(C(F)(F)F)c(N)c1[N+](=O)[O-]	–	33.3 µM (active)
CC1(C)C(C=C(Cl)Cl)C1C(=O)OCc1cccc(Oc2ccccc2)c1 (stereo not given)	inactive	–

Read-out: HGF (gene 3082)
Experiment: LTEA_HepaRG_HGF: Life Technologies and Expression Analysis (LTEA) Assay for Hepatocyte Growth Facto (HGF) using HepaRG (AID 2283505)
Conditions: mRNA level, 48 h; actives raise or lower the signal
Summary of the method: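 Differentiated HepaRG cells in serum-free induction medium exposed 48 h in duplicate, 8 half-log concentrations from 100 uM in 0.5% DMSO. HGF mRNA by qRT-PCR, normalised to ACTB, GAPDH, POLR2A; bidirectional fitting.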

SMILES	outcome	AC50
C#C[C@]1(O)CC[C@H]2[C@@H]3CCC4=CC(=O)CC[C@@H]4[C@H]3CC[C@@]21CC	inactive	–
O=C(O)c1ccccc1	inactive	–
COC(=O)c1ccccc1C(=O)O	inactive	–
CC(C)(C)[C@@H](O)[C@@H](Cc1ccc(Cl)cc1)n1cncn1	inactive	–
c1ccc2[nH]c(-c3cscn3)nc2c1	inactive	–
N[C@@H](Cc1cc(I)c(Oc2ccc(O)c(I)c2)c(I)c1)C(=O)O	inactive	–
CCOC(=O)c1ccc(O)cc1	inactive	–
O=C(Nc1ccc([N+](=O)[O-])cc1Cl)c1cc(Cl)ccc1O	–	2.98 µM (active)
COC(=O)c1ccc(I)cc1S(=O)(=O)NC(=O)Nc1nc(C)nc(OC)n1	inactive	–
CCCN(CCC)C(=O)SCC	inactive	–
CCCCC(CC)COC(=O)c1ccccc1C(=O)O (stereo not given)	inactive	–
C[C@]12C[C@H](O)[C@H]3[C@@H](CCC4=CC(=O)CC[C@@]43C)[C@@H]1CC[C@@H]2C(=O)CO	inactive	–
S=C([S-])NCCNC(=S)[S-].[Mn+2]	–	7.5 µM (active)
